Source: PubChem BioAssay (NMMLSC)
RGS7-Gao – modulates binding of RGS7 to human Galphao; P09471; Multiplexed bead flow cytometry; actives lie on both sides; binding response (% of control), % at 10 µM; hit rate 0.35% among 220,000; in the data active = binding response below about 49% or above about 150%; inconclusive = no clear call, values can overlap the other calls; inactive = in between;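 also: fluorescent Galphao held in activated GDP-AlF4 state binding bead-coupled RGS7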
Target sequence (P09471 whole entry, looked up): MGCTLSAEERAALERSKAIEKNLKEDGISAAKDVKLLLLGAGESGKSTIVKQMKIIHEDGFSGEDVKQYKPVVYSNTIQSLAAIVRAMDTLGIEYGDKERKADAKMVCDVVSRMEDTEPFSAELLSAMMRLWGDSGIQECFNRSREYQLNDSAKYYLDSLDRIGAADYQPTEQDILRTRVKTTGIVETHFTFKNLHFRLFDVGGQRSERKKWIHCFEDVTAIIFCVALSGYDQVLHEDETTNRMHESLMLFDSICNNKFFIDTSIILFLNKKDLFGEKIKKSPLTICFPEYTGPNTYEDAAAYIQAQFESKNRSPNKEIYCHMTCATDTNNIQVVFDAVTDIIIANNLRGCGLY
RGS4-Gao reg – modulates binding of RGS4 to human Galphao. P09471. Multiplexed bead flow cytometry; actives lie on both sides. binding response (% of control), % at 10 µM. hit rate 0.33% among 220,000. AID 1415; in the data active = binding response below about 49% or above about 150%; inactive = in between;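 also: fluorescent Galphao activated with aluminum fluoride binding bead-coupled RGS4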
RGS16-Gao – RGS16-Galphao interaction regulator (human). AID 1441. bead-based flow cytometry RGS16-Galphao binding, fluorescence; actives lie on both sides. O15492+P09471. hit rate 0.38% among 220,000. binding response (% of control), % at 10 µM; call rule not given here;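 also: Galphao activated by GDP with aluminum fluoride before binding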
Target sequence (O15492 whole entry, looked up): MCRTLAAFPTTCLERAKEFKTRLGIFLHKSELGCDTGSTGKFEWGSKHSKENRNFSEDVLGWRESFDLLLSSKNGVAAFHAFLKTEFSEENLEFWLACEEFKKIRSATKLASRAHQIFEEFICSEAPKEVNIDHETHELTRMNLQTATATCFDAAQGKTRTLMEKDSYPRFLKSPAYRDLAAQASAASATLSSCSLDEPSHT
Target sequence (P09471 whole entry, looked up): as the sequence (P09471 whole entry, looked up) above
RGS8-Gao reg – regulators of human RGS8-Galphao interaction; multiplexed bead flow cytometry, RGS8-Galphao binding; actives lie on both sides; P09471; hit rate 0.34% among 220,000; response (percent of control binding), % at 10 µM; in the data active = response below about 60% or above about 140%; inactive = in between;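 also: Galphao activated as the GDP aluminium fluoride complex binding bead-coupled RGS8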
GSH fluor – compound fluoresces at 488/530 nm on GSH beads; GSH beads flow cytometry, compound fluorescence 488/530 nm; active compounds read high; fluorescence (KMESF) at 10 µM; AID 1776; hit rate 0.25% among 190,000; in the data active = fluorescence above about 89;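 also: glutathione beads carrying GST-tagged Bcl family fusion proteins plus one bare bead set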
Avidin bead fluor – avidin bead compound fluorescence profile. hit rate 0.38% among 220,000. fluorescence (KMESF) at 10 µM. Avidin beads, compound fluorescence 488/530 nm, flow cytometry; active compounds read high; in the data active = fluorescence above about 47
A number is an active result; 0 = inactive; ? = inconclusive; - = no result given; ! = repeats disagree. In the library only some 1.2% were active in any assay of this set; here they are far more common.

SMILES	RGS7-Gao	RGS4-Gao reg	RGS16-Gao	RGS8-Gao reg	GSH fluor	Avidin bead fluor
COC(=O)C(Cc1cnc(Cl)s1)(C(=O)OC)c1ccc([N+](=O)[O-])cc1[N+](=O)[O-]	0	0	0	0	272	0
COc1ccc2nc(SCC(=O)Nc3ccccc3C)[nH]c2c1	0	0	0	0	0	64
C/C(Cc1ccccc1)=N\NC(=O)CNC(=O)c1ccccc1O	?	0	0	0	-	0
CCOC(=O)CC1C(=O)NC2CCCCC2N1C(=O)Nc1ccc(Cl)cc1 (stereo not given)	0	0	0	0	0	0
O=C(Nc1nc(-c2ccccc2)cs1)c1cccc([N+](=O)[O-])c1	13	21	1.7	12	0	0
C=C(C)c1cccc(C(C)(C)NC(=O)NCCCn2ccnc2)c1	0	0	0	0	0	50
Cc1cc(C)n2c(SCCC(C)C)nnc2n1	0	0	0	0	255	0
CCCC(C(=O)NC(C)(C)C)N(C(=O)c1snc(C(N)=O)c1N)c1ccc2c(c1)OCCO2 (stereo not given)	0	0	0	0	0	47
O=C(CSc1nnc(-c2ccc(F)cc2)o1)Nc1ccc(S(=O)(=O)N2CCCC2)cc1	0	0	0	0	0	0
Cc1noc(/C=C/c2ccc(-c3ccccc3Cl)o2)c1[N+](=O)[O-]	0	0	0	0	0	57
Cc1ccc(NC(=O)Nc2cccs2)cc1	0	0	0	0	0	0
OC12CCCCC1C(c1ccc3c(c1)OCO3)N(Cc1ccc(F)cc1)CC2 (stereo not given)	0	0	0	0	0	0
Cc1ccc(C(=O)NN2C(=O)C3C(C2=O)C2C=CC3C23CC3)cc1 (stereo not given)	0	0	0	0	0	0
COCCNC(=O)C1c2ccccc2C(=O)N(CCOC)C1c1ccc(F)cc1 (stereo not given)	0	0	0	0	0	48
O=c1cc(-c2ccccc2)[nH]n1-c1nc2ccccc2[nH]1	0	0	0	0	0	50
COc1ccc(-c2cc(C(=O)Nc3c(C)nn(Cc4ccc(Cl)cc4)c3C)no2)cc1	0	0	0	0	0	50
CCCCNC(=O)c1cc2ccccc2s1	0	0	0	0	0	0
O=C(NC(=O)c1ccccc1O)c1ccc(C(F)(F)F)cc1	?	0	0	0	-	0
C=CCNC(=O)COC(=O)c1ccc(Sc2nncn2C)c([N+](=O)[O-])c1	0	0	0	0	0	86
CCN1CCN(S(=O)(=O)c2cc(C(=O)O)ccc2Cl)CC1	?	0	0	0	-	58
COC(=O)c1cc(NC(=O)c2cccc(Cl)c2)c(=O)oc1/C=C/Nc1cc(C)cc(C)c1	0	0	0	0	173	0
O=C(C1CCCO1)N1CCN(Cc2c(O)ccc3ccccc23)CC1 (stereo not given)	0	0	0	0	0	61
CC(=O)/C(C#N)=C1\NC(=O)C(Cc2ccccc2C)S1 (stereo not given)	?	0	0	0	-	0
N#C/C(=C\c1ccc(N2CCCCC2)o1)C(=O)Nc1cccc(Br)c1	0	0	0	0	0	60
CCOC(=O)Cn1nc(-c2ccc(Cl)cc2)cc1N	0	0	0	0	0	0
SMILES	RGS7-Gao	RGS4-Gao reg	RGS16-Gao	RGS8-Gao reg	GSH fluor	Avidin bead fluor
CCCNC(=O)c1ccccc1NC(=O)c1ccc(CSc2ccccc2)cc1	0	0	0	0	0	0
Cc1csc(NC(=O)c2cc3c(C)nn(Cc4ccccc4Cl)c3s2)n1	0	0	0	0	0	0
COc1cccc(CC2(CO)CCN(CC3=CC[C@H]4C[C@@H]3C4(C)C)CC2)c1	0	0	0	0	0	0
COc1ccccc1NC(=O)CCN1CCCCCC1	0.6	3.0	-2.5	4.6	0	0
Cc1ccc(C(=O)Nc2ccc(CC(=O)O)cc2)o1	0	0	0	0	254	0
O=C(/C=C/c1cc([N+](=O)[O-])ccc1OC(F)F)NCc1ccc(Cl)cc1	0	0	0	0	264	0
COc1ccc(C(=O)OCc2cc3cccc(C)c3[nH]c2=O)cc1	0	0	0	0	0	0
CCC(=O)NC(Nc1ncc(C)s1)(C(=O)OC)C(F)(F)F (stereo not given)	0	0	0	0	124	0
COCCNC(=O)C(=O)N/N=C(\C)CC(=O)Nc1cccc(C(F)(F)F)c1	?	0	0	0	-	0
CCCN1CNC(=S)N(c2ccccc2OC)C1	0	0	0	0	0	0
CCOC(=O)CCn1nc(-c2ccc(Cl)cc2)cc1N	0	0	0	0	0	48
COC(=O)c1cccc(NC(=O)NC23CC4CC(CC(C4)C2)C3)c1	0	0	0	0	243	0
Cc1cc(SCC(=O)N(C)C2CCS(=O)(=O)C2)nc2c(C)cccc12 (stereo not given)	0	0	0	0	0	0
Cc1cc(C)n(-c2ncnc3sc(C)c(C)c23)n1	0	0	0	0	0	53
COc1ccccc1N1CCN(C(=O)CSc2nc(-c3ccccc3)cc(=O)[nH]2)CC1	0	0	0	0	0	0
COc1ccc(NC(=O)CSc2ccccn2)cc1OC	0	0	0	0	0	0
Cc1ccc(Nc2nnc(SCC(=O)NCc3ccco3)s2)cc1	0	0	0	0	259	0
Cn1c(=S)ccc2ccccc21	0	0	0	0	0	0
CN(C)CCCNC(=O)c1cc(C(=O)c2ccc(F)cc2)c[nH]1	?	0	0	0	0	0
CC1=C(C#N)C(=O)NC(=O)/C1=C/c1ccc(-c2ccc(S(N)(=O)=O)cc2)o1	?	0	0	0	0	0
COc1ccc(C(=O)Nc2ccc(N3CCOCC3)cc2)cc1OC	0	0	0	0	0	99
O=C(NCCCN1CCN(Cc2ccccc2)CC1)C1CCN(S(=O)(=O)N2CCC3(CC2)OCCO3)CC1	?	0	0	0	0	0
Cn1c(=O)c2c(nc(SCCN3CCOCC3)n2Cc2ccccc2Cl)n(C)c1=O	0	0	0	0	0	0
COc1ccc2nc(Nc3nc(CSc4nnnn4-c4ccccc4)cc(=O)[nH]3)nc(C)c2c1	0	0	0	0	0	95
CC(C(=O)Nc1ccc([N+](=O)[O-])cc1)N1CCN(C/C=C/c2ccccc2)CC1 (stereo not given)	0	0	0	0	0	0
SMILES	RGS7-Gao	RGS4-Gao reg	RGS16-Gao	RGS8-Gao reg	GSH fluor	Avidin bead fluor
Cc1cc(N2CCOCC2)nc(NCc2ccccc2)n1	0	0	0	0	259	0
Cc1oc(C)c2c(=O)ccc3c(c12)OC(N)=C(C#N)C3c1ccccc1 (stereo not given)	0	0	0	0	585	0
C=CCn1c2ccccc2c2nnc(SCC(=O)NC(C(=O)OC)C(C)C)nc21 (stereo not given)	0	0	0	0	0	119
C=CCn1c(SCC(=O)NC2CCCCC2)nnc1C1CCCCC1	0	0	0	0	0	60
c1cncc(CNc2nc(N3CCOCC3)nc(N3CCOCC3)n2)c1	0	0	0	0	0	67
Cc1cc(C(=O)OCC(=O)c2ccc(Br)s2)c(C)o1	0	0	0	0	269	0
CCc1nc2c(sc3nc4c(cc32)COC(C)(C)C4)c(=O)n1Cc1ccco1	0	0	0	0	0	65
